Measured values taken from the supplement of paper PMC8728848.
The sample as a whole holds a higher share of the strongest signals than the screen did.

How the values were obtained:
Assay in all cases: glycan array binding signal (z-score within array); higher = stronger binding
Details in all cases: glycan notation: IUPAC condensed, linker removed
[1] = biological target: GlcNAc(b1-3)[GlcNAc(b1-4)][GlcNAc(b1-6)]GlcNAc
Summary of the method: (§1)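 Negative Z-scores can be read as non-binding. The Z-score is calculated within each array and then averaged across arrays of one protein sequence at different concentrations or buffers and across linkers. Arrays, 3228 in all, were curated from the Consortium for Functional Glycomics database and kept only where the protein sequence was available.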

Kdn(a2-3)Gal(b1-4)GlcNAc = biological target: Kdn(a2-3)Gal(b1-4)GlcNAc
Summary of the method: as §1

[2] = biological target: Man(a1-2)Man(a1-2)Man(a1-3)Man
Summary of the method: as §1

[3] = biological target: Man(a1-2)Man(a1-3)[Man(a1-6)]Man(a1-6)[Man(a1-2)Man(a1-3)]Man(b1-4)GlcNAc(b1-4)GlcNAc
Summary of the method: as §1

[4] = biological target: Man(a1-3)[Man(a1-6)]Man(b1-4)GlcNAc(b1-4)[Fuc(a1-6)]GlcNAc
Summary of the method: as §1

[5] = biological target: Neu5Ac(a2-3)Gal(b1-4)GlcNAc(b1-2)Man
Summary of the method: as §1

[6] = biological target: Neu5Ac(a2-3)Gal(b1-4)GlcNAc(b1-3)Gal
Summary of the method: as §1

[7] = biological target: Neu5Ac(a2-3)Gal(b1-4)GlcNAc(b1-3)Gal(b1-4)GlcNAc(b1-3)GalNAc
Summary of the method: as §1

[8] = biological target: Neu5Ac(a2-3)Gal(b1-4)GlcNAc(b1-3)Gal(b1-4)GlcNAc(b1-6)[Gal(b1-3)]GalNAc
Summary of the method: as §1

[9] = biological target: Neu5Ac(a2-3)Gal(b1-4)GlcNAc(b1-3)GalNAc
Summary of the method: as §1

[10] = biological target: Neu5Ac(a2-3)Gal(b1-4)[Fuc(a1-3)]GlcNAc(b1-3)GalNAc
Summary of the method: as §1

[11] = biological target: Neu5Ac(a2-3)Gal6S(b1-4)[Fuc(a1-3)]GlcNAc
Summary of the method: as §1

[12] = biological target: Neu5Ac(a2-6)Gal(b1-4)GlcNAc(b1-3)Gal(b1-4)GlcNAc(b1-3)Gal(b1-4)GlcNAc(b1-2)Man(a1-3)[Neu5Ac(a2-6)Gal(b1-4)GlcNAc(b1-3)Gal(b1-4)GlcNAc(b1-3)Gal(b1-4)GlcNAc(b1-2)Man(a1-6)]GalNAc
Summary of the method: as §1

[13] = biological target: Neu5Ac(a2-6)Gal(b1-4)GlcNAc(b1-6)[Gal(b1-3)]GalNAc
Summary of the method: as §1

[14] = biological target: Neu5Ac(a2-6)GalNAc(b1-4)GlcNAc
Summary of the method: as §1

[15] = biological target: Neu5Ac(a2-6)GlcNAc(b1-4)GlcNAc
Summary of the method: as §1

[16] = biological target: Neu5Ac(a2-6)GlcNAc(b1-4)GlcNAc(b1-4)GlcNAc
Summary of the method: as §1

[17] = biological target: Neu5Ac(a2-8)Neu5Ac(a2-3)Gal(b1-3)GalNAc(b1-4)[Neu5Ac(a2-8)Neu5Ac(a2-3)]Gal(b1-4)Glc
Summary of the method: as §1

[18] = biological target: Neu5Gc(a2-3)Gal(b1-4)[Fuc(a1-3)]GlcNAc
Summary of the method: as §1

B1: B1257 (Bifidobacterium sp) (protein)
chain: MKKSIRLVAAIAALAMTAGISACGSSTNGNQAKSDVTAQDVETALTDTSKNVELTVWAYSAKQMEPTVKAFEKKYPHIKINFVNTGAAGDHFTKFQNVVQAQKDIPDVVQMGANKFQQFAVSGALLNFANDSIEKAWSKLYTKTAWAQVHYAGGLYGAPQDATPLANYVRKDILDEHNLQVPESWEDIYNEGIKLHKEDSNKYMGILGSDISFFTNLYRSVGARLWKVNSVDDVELTMNSGKAKEFTEFLQKCLKDGVLEGGTVFTDEFNRSINDGRYATFINENWMGNTYKEQNPSLKGKMVVAAPPSWKGQPYQSSSVGSMMSVSAACPKEKQAAALAFINWLDSDKDAIQSWQDTNNGNFFMAASVYQDDENQRNKKETDGYYANDDVNAVYFDSMDKVNTDWEYLPFMSQVEVVFNDVIVPQMNENGDLVGAMAKAQQELKTYAKDNGFKVTTDAD
For B1, which “glycan array binding signal (z-score)” value [1] is on record?
The value was -0.13.

And the “glycan array binding signal (z-score)” value (Kdn(a2-3)Gal(b1-4)GlcNAc)?
Its value is -0.061.

And the “glycan array binding signal (z-score)” value [2]?
The value was -0.128.

What about the “glycan array binding signal (z-score)” value [3] of the same binder?
The value was -0.161.

And the “glycan array binding signal (z-score)” value [4]?
The value was -0.128.

What about the “glycan array binding signal (z-score)” value [5] of the same binder?
The value was 0.015.

And the “glycan array binding signal (z-score)” value [6]?
Its value is -0.111.

And the “glycan array binding signal (z-score)” value [7]?
Its value is -0.094.

What about the “glycan array binding signal (z-score)” value [8] of the same binder?
Its value is -0.087.

What about the “glycan array binding signal (z-score)” value [9] of the same binder?
The value was 0.727.

And the “glycan array binding signal (z-score)” value [10]?
Its value is 0.158.

And the “glycan array binding signal (z-score)” value [11]?
The value was -0.194.

What about the “glycan array binding signal (z-score)” value [12] of the same binder?
The value was 0.344.

And the “glycan array binding signal (z-score)” value [13]?
Its value is -0.046.

And the “glycan array binding signal (z-score)” value [14]?
The value was -0.178.

And the “glycan array binding signal (z-score)” value [15]?
Its value is -0.027.

And the “glycan array binding signal (z-score)” value [16]?
Its value is -0.081.

What about the “glycan array binding signal (z-score)” value [17] of the same binder?
Its value is -0.004.

What about the “glycan array binding signal (z-score)” value [18] of the same binder?
The value was -0.012.
